Screening results as filed in PubChem.
In the library only some 17% were active in any assay of this set; here they are far more common.
TGFb inhibitor: TGF-b pathway inhibition | HepG2 CAGA-GFP TGF-b/SMAD3 reporter, GFP fluorescence, 18 h; TGF-beta stimulated, 500 pg/mL final | Potency, µM (series often up to 46.1 µM), for the others: top-dose activity, negative = inhibition, most hits filed as inhibitors | actives 1.2% (n = 410,000) | AID 588855; also: % is scaled to controls: 0 for no effect and ±100 for the full control effect; nearly all actives have a fitted effect of over 65% in size
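HEPG2 CAGA-GFP reporter cells (1000/well, DMEM with 1% FBS) received compounds, then recombinant TGF-beta at 500 pg/mL final for 18 hours at 37 degrees C. Per-cell GFP summed per well was normalised to unstimulated and stimulated DMSO controls before curve fitting.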
TDP1 cell noCPT: qHTS for Inhibitors of human tyrosyl-DNA phosphodiesterase 1 (TDP1): qHTS in cells in absence of CPT. DT40 Tdp1-/- hTDP1 cells, no CPT, ATP luminescence, 48 h. Potency, µM (top dose mostly 46.2 µM), for the others: at the highest dose activity change, negative = growth inhibition, usual class: inhibitors. actives 15% (n = 420,000); also: % is scaled to controls: 0 for no effect and ±100 for the full control effect; nearly all actives have a fitted effect of over 55% in size
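Cells were dispensed at 400 per well, compounds added by pin tool, plates incubated ≥48 hr at 37 °C, then CellTiter-Glo added for 30 min at room temperature before luminescence reading. Line: DT40 Tdp1-/- complemented with hTDP1; camptothecin omitted.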
HT1080NT lethal: kills 2HG-producing HT-1080-NT fibrosarcoma cells; actives 1.6% (n = 360,000); Potency, µM (highest dose often 46.1 µM), inactives show at the top dose activity, negative = less viability, usual class: cytotoxic; HT-1080-NT fibrosarcoma viability, CellTiter-Glo ATP luminescence, 48 h; AID 686970;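 also: NT is the 2HG producing partner of a matched IDH1 knockdown line; 0% = DMSO-treated cells and -100% = media-only wells without cells; nearly all actives have a fitted effect of over 55% in size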
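Fibrosarcoma NT cells, 750 per well in 5% FBS RPMI, were exposed to compound for 48 hours. Viability: CellTiter-Glo luminescence.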
HT1080 IDH1KD tx: toxicity to HT-1080 IDH1 knockdown cells (counter line); HT-1080 IDH1 knockdown viability, ATP luminescence, 48 h; actives 2% (n = 360,000); AID 686971; Potency, µM (highest dose often 46.1 µM), without a hit: top-dose activity, negative = toxicity, hits mostly cytotoxic;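 also: 0% = DMSO wells and -100% = cell-free medium wells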
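CellTiter-Glo luminescence after 48 h compound exposure at 37 degrees C of IDH1-knockdown HT-1080 cells in 5% FBS RPMI. %Activity scaled between DMSO wells and cell-free media wells, with curves fitted and assigned curve classes.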
TDP1 cell CPT: DT40-hTDP1 cell growth loss with CPT; actives 12% (n = 420,000); AID 686979; chicken DT40 Tdp1-/-;hTDP1 cells + 20 nM CPT, ATP luminescence, 48 h; Potency, µM (series often up to 46.2 µM), without a hit: at the highest dose activity change, negative = growth inhibition, actives largely listed as inhibitors; also: % is scaled to controls: 0 for no effect and ±100 for the full control effect; nearly all actives have a fitted effect of over 55% in size
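Chicken DT40 Tdp1-/- cells stably complemented with human TDP1 were seeded at 400 cells/well in medium containing 20 nM camptothecin, exposed to pin-transferred compounds, and grown at 37 °C for at least 48 hr. Viability was read as ATP luminescence.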
HepG2 viability: kills HepG2 cells in TGF-b inhibitor counter-screen. HepG2 CAGA-GFP viability, ATP luminescence, 18 h. Potency, µM (doses to about 46.1 µM), for the others: at the top dose activity change, negative = cytotoxicity, actives largely listed as cytotoxic. actives 0.76% (n = 410,000). AID 588856
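HepG2 CAGA-GFP cells (1000/well, DMEM with 1% FBS) received compound, then TGF-beta at 500 pg/mL final, and were incubated 18 hours at 37 degrees C. Viability was read by CellTiter-Glo luminescence. Media-only wells were set as complete cell-killing and DMSO as no toxicity.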
Active calls of the source: *; ? = inconclusive; . = no result given; [ ] = dose if it differs, or a comment. Calls follow the shape of the dose curve; as a rule, active = well fitted curve in the direction sought with a large enough effect; inconclusive = small, poorly fitted or top-dose-only effect, or another doubt; inactive = no such curve, though single readings can be large; an effect the other way counts as inactive or inconclusive. Potency is read from the fitted curve at half-maximal effect.

SMILES	TGFb inhibitor	TDP1 cell noCPT	HT1080NT lethal	HT1080 IDH1KD tx	TDP1 cell CPT	HepG2 viability
Cc1cc(SC#N)cc(C)c1NC(=O)CCl	?	2.6µM*	18µM*	23µM*	3.3µM*	11µM*
CCCCN(C(=O)c1ccc(S(=O)(=O)N2CCC(C)CC2)cc1)C1CCS(=O)(=O)C1 (stereo not drawn)	-1%	?	12%	13%	-27%	5%
C=CCn1c(N)c(C(=O)OC(C)(C)C)c2nc3ccccc3nc21	-7%	12µM*	3%	-3%	21µM*	-11%
Oc1c(CN2CCCCC2)ccc2cccnc12	?	1µM*	2.1µM*	3.3µM*	1.6µM*	-31%
Cc1ccc(S(=O)(=O)N2CCC3(CC2)OCCO3)cc1	5%	16%	9%	1%	-5%	-2%
CCCCCCC(=O)N1C/C=C\C(c2ccc(OC)cc2)N(Cc2ccc(F)cc2)C(=O)[C@H]1Cc1ccccc1 (stereo partly drawn)	?	18µM*	-23%	?	18µM*	-1%
CCCCN(CC)CCCNC(=O)c1cc2c(=O)[nH]c3ccccc3c2n1C	-7%	?	.	.	?	-27%
CCC(C(=O)Nc1c(C)cccc1C)n1c(-c2ccc(=O)[nH]c2)nc2ccccc21 (stereo not drawn)	.	-4%	-2%	11%	0%	.
COc1cccc(Nc2nc3cc(C)ccc3nc2NS(=O)(=O)c2ccc(Cl)cc2)c1	7.9µM*	4.1µM*	.	.	5.2µM*	-36%
COc1ccccc1NCc1cccn1-c1nnc(N2CCCCCC2)s1	?	?	.	.	?	-31%
Cc1cccc(N2CC(C(=O)Nc3nnc(SCc4cccnc4)s3)CC2=O)c1 (stereo not drawn)	-18%	3%	8%	5%	2%	0%
Cc1cnc(SCc2ccccn2)nc1C1CCCN(C(=O)c2ccc3[nH]c(C)c(C)c3c2)C1 (stereo not drawn)	.	?	.	.	-1%[9.04 µM]	.
CNS(=O)(=O)c1cn(CC(=O)N2CCN(c3ccc(OC)cc3)CC2)cc1S(=O)(=O)NC	0%	?	.	.	-21%	-9%
O=C1c2cccnc2C(Nc2ccc(F)c(Cl)c2)N1Cc1cccs1 (stereo not drawn)	-2%	22%	-6%	-1%	-12%	-29%
Cc1[nH]c2ccccc2c1/C=C/c1ccc2ccccc2n1	0%	-111%	.	.	?	10µM*
Cc1c(C(=O)Nc2ccc(F)cc2F)nnn1-c1ccccc1Br	-14%	13µM*	.	.	10µM*	-27%
CCc1nc2ccc(C(=O)NCCN3CCOCC3)cn2c1N(C)Cc1ccc(OC)cc1	4%	23µM*	?	1%	?	-1%
Cn1nc(CC(=O)Nc2cccc3ncccc23)c2ccccc2c1=O	3%	21µM*	-10%	?	13µM*	-2%
COC(=O)Cc1c(C)nc2nc(NCc3ccc(Cl)cc3)[nH]n2c1=O	?	-18%	11%	8%	-17%	-25%
O[C@@H]1CN(Cc2cccs2)[C@@H](c2ccccc2)C[C@H]1n1cc(-c2ccc(F)cc2)nn1	-4%	?	-20%	?	?	-10%
CC[n+]1c(-c2ccc(C)cc2)csc1Nc1c(C)n(C)n(-c2ccccc2)c1=O	-19%	12µM*	-4%	-24%	15µM*	0%
CCN(CC)S(=O)(=O)c1ccc2oc(Nc3ccc4c(c3)OCCO4)nc2c1	-12%	23µM*	-30%	?	16µM*	-18%
Cc1sc2ncnc(N3CCN(CCOc4ccc(Cl)cc4)CC3)c2c1C	-12%	2.5µM*	?	?	2.5µM*	-34%
